Results filed as inconclusive are left out. A number with no mark means an inactive call. Active and inactive are the calls of the source. Calls come from the whole dose curve; as a rule, active = well fitted cell-killing curve with a large enough effect; inconclusive = small, poorly fitted or top-dose-only effect; inactive = no such curve, though single readings can be large or run the other way.
assay: qHTS of pediatric cancer cell lines to identify multiple opportunities for drug repurposing: Primary screen for Rh41 cells (AID 1347108); details: Rh41 rhabdomyosarcoma viability, CellTiter-Glo luminescence, 48 h; series mostly up to 46 µM; activity change, negative = cytotoxic: at the top concentration; note: nearly all actives have a fitted effect of over 70% in size;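 for activity change, negative = cytotoxic: luminescence drop marks cytotoxic hits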
Text: Drug repurposing or repositioning has been offered as a strategy for drug development in oncology programs. This approach has special potential for childhood cancers and other rare or orphan diseases, where the expected return on new drug development has been a disincentive to pharmaceuticals. […] In this project we exploit the poly-pharmacology of drugs to discover new indications via phenotypic screening of a panel of 19 well-characterized cell lines derived from solid tumors seen in children and adolescents. The goal is to identify approved drugs with previously unrecognized anticancer properties that has the potential to reveal new mechanisms and biological processes involved in carcinogenesis or drug resistance. We employed a titration-based paradigm (quantitative high-throughput screening or qHTS), where all compounds were tested at multiple concentrations for their effect on cell viability. Concentration-response curves (CRCs) were derived directly from the primary screen, and both potency and efficacy values were used to identify compounds with robust bioactivity profiles. We screened the NIH Chemical Genomics Center (NCGC) Pharmaceutical Collection (NPC) and Mechanism Interrogation Plate (MIPE) small molecule collections of approved and investigational compounds against these cell lines; and measured metabolically active cells after 48 hours of compound treatment as a proxy for cell viability. […] Assay Submitter: Nathalia J. Martinez, National Center for Advancing Translational Sciences, National Institutes of Health, Rockville, MD, USA; email: natalia.martinez@nih.gov Shen, M et al. Quantitative high-throughput phenotypic screening of pediatric cancer cell lines identifies multiple opportunities for drug repurposing. Oncotarget 2017 Dec 19;9(4):4758-4772. PMID 29435139.
The cells were obtained from University of North Carolina (UNC), Pediatric Preclinical Testing Program (PPT), and Coriell Institute (CI). qHTS cell viability assay: Cells were assayed in growth media at a density of 500-1,000 cells/well. Five microliters of cells were dispensed into 1,536-well, white, solid-bottom, TC-treated plates (Greiner Bio One) using a multidrop dispenser and incubated at 37 degrees C, 5% CO2, under a humidified atmosphere for 5 hours. Twenty-three nanoliters of compounds and controls (neutral control DMSO or positive control bortezomib at final concentration of 2.3 µM) were subsequently transferred by Kalypsys pintool. For primary screens, the MIPE collection was tested at 11-point dilutions (final concentrations range from 0.78 nM to 46 µM) and the NPC collection at 8-point dilutions (final concentrations range from 0.59 nM to 46 µM). Compounds tested in follow-up screens were assayed at 11-point dilutions. Cells were incubated for 48 hours, followed by addition of 3 µL of CellTiter-Glo (Promega). After a 15 min incubation at room temperature, samples were analyzed for luminescence intensity using a ViewLux High-throughput CCD imager equipped with clear filters.
Potency is the fitted concentration of half-maximal effect.

Structure (SMILES) | activity change, negative = cytotoxic | Potency
CCOC(=O)OCC/C(SC(=O)OCC)=C(\C)N(C=O)Cc1cnc(C)nc1N | 7.79% | 
COc1cc2c(cc1OC)C(=O)CC2 | 23.1% | 
CC(C)=CCC/C(C)=C/CC/C(C)=C/CCC(=O)OC/C=C(\C)CCC=C(C)C | 19% | 
C[C@@H]1CCC[C@H](C)N1CCCC(O)(c1ccccc1)c1ccccn1 (stereo not given in full) | -6.22% | 
CC(CC1c2ccccc2CCc2ccccc21)CN(C)C (stereo not given) | 14.4% | 
Oc1ccccc1 | 32% | 
COc1ccccc1N1CCN(CC(O)COc2cc(OC)c(OC)c(OC)c2)CC1 (stereo not given) | 25.1% | 
CC1c2ccccc2CN1NC(=O)c1ccc(Cl)c(S(N)(=O)=O)c1 (stereo not given) | 10.3% | 
CO[C@@]1(NC(=O)CSC[C@@H](N)C(=O)O)C(=O)N2C(C(=O)O)=C(CSc3nnnn3C)CS[C@@H]21 | 11.7% | 
O=C(O)CCC(=O)OC[C@@H](NC(=O)C(Cl)Cl)[C@H](O)c1ccc([N+](=O)[O-])cc1 | 22% | 
CC(=O)OCC(=O)Nc1cc(C#N)cc(NC(=O)COC(C)=O)c1Cl | 24.9% | 
Nc1ncnc2c1ncn2Cc1c(F)cccc1Cl | 19.9% | 
O=C1CC2(CCCC2)CC(=O)N1 | 30.9% | 
O=C(O)CCCC[P+](c1ccccc1)(c1ccccc1)c1ccccc1 | 13.4% | 
CCCCCC1Nc2cc(C(F)(F)F)c(S(N)(=O)=O)cc2S(=O)(=O)N1 (stereo not given) | 27.3% | 
CCC(C(=O)NC(=O)NC(C)=O)c1ccccc1 (stereo not given) | 14.6% | 
CC1CN(c2cc3c(cc2F)c(=O)c(C(=O)O)cn3-c2ccc(F)cc2F)CCN1 (stereo not given) | 11.4% [at 4.84 µM] | 
O=C1CCCc2c(O)cccc21 | -5.42% | 
OCc1cccnc1 | 9.23% | 
C[C@H](N)C(=O)N[C@@H](C)C(=O)NC1[C@H]2CN(c3nc4c(cc3F)c(=O)c(C(=O)O)cn4-c3ccc(F)cc3F)C[C@@H]12 (stereo not given in full) | 13.7% | 

Structure (SMILES) | activity change, negative = cytotoxic | Potency
CCc1cccc2c(CCO)c[nH]c12 | 23% | 
COC(=O)c1cc(S(N)(=O)=O)ccc1OC | 16.6% | 
O=C(O)c1ccccc1Nc1cc(Cl)ccc1C(=O)O |  | 11.6 µM (active)
Cc1cc(O)c2c(O)c3c(O)cccc3cc2c1 | 24.8% | 
O=C1CC(c2ccc(Cl)cc2)CC(=O)N1 | 30.3% | 
COc1ccc2c(c1)CCCC2=O | 25.3% | 
O=c1[nH]c2ccccc2c(=O)n1CCCl | 37.1% | 
Cc1c(C)c2c(c(C)c1OC(=O)CCC(=O)OCCO)CC[C@@](C)(CCC[C@H](C)CCC[C@H](C)CCCC(C)C)O2 | 3.84% | 
CCOC(=O)c1ccc(NC(=O)CN2CCCCC2)cc1 | 24.8% | 
CC(=O)OCC(=O)[C@@]1(O)CCC2C3CCC4=CC(=O)CC[C@]4(C)C3[C@@H](O)C[C@@]21C (stereo not given in full) | 4.86% | 
CC(C)(C)c1ccc(C(=O)CCCCl)cc1 | 19.3% | 
Cc1ccccc1N1CCN(CCc2nnc3n2CCCC3)CC1 | 25.3% | 
CCN1CCCC1CN (stereo not given) | 16.2% | 
CC(NN)c1ccccc1 (stereo not given) | 7.5% [at 16.1 µM] | 
Cn1c(=O)c2c(ncn2CC(=O)O)n(C)c1=O | 12.3% | 
OC(CCCN1CCCCC1)(c1ccccc1)c1ccccc1 | -6.4% | 
CCOC(=O)N1CCC(n2c(=O)[nH]c3cc(Cl)ccc32)CC1 | 11.2% | 
O=C(Nc1ccc(S(=O)(=O)N2CCOCC2)cc1)c1cc(Cl)ccc1NS(=O)(=O)c1ccc(Cl)s1 | 31% | 
CCCCNc1ccc(C(=O)OCCN(CC)CC)cc1 | 20% | 
CCOC(=O)CN1CCCC1=O | 20.7% | 
